This is an account of results in PubChem BioAssay AID504727 (Broad Institute, 2011).

Unmarked numbers belong to inactive results. Activity calls are given as the source filed them.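 How the source made its calls: active means fitted half-maximal concentration AC50 at or below ten times the highest valid tested dose, with signal falling as DNA is displaced (actives reach about 34 µM in these data); inconclusive means flat fit at moderate signal loss, or poor fit quality; inactive means the rest, including signal rising instead of falling.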

By AC50 is commonly meant the midpoint of the concentration-response curve, whichever way the signal moves.

The nature of this test: acridine orange-DNA binding displacement – biochemical, fluorescence polarization, cherry-picked samples, set 2, artefact control for KSHV LANA DNA-binding inhibitor project, dose response (AID 504727).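 On activity change, negative = DNA displacement: 0% = median of neutral control wells and -100% = mitoxantrone positive control wells.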 Particulars: series mostly up to 35 µM; activity change, negative = DNA displacement: at the top concentration. Background: Polarisation of emitted light reports the rotation of a fluorescent probe.
For `CCOC(=O)C1(Cc2cccc(F)c2)CCN(Cc2c(C)nn(CC)c2C)CC1`, the “activity change, negative = DNA displacement” value (“activity change” below) is -0.455%.

Turning to `CCCCn1c(=O)[nH]c2nc3cc(N)ccc3nc2c1=O`, the AC50 was 3.75 µM (active).

Turning to `O=C(CN1C(=O)/C(=C/c2ccco2)SC1=S)Nc1ccc(C(=O)O)c(O)c1`, the “activity change” value was 5.32%.

`O=S(=O)(O)c1cc(O)c2ccc(Nc3ccccc3)cc2c1`: the “activity change” value was 8.12%.

As to `O=C1c2ccccc2C(=O)C1c1ccccn1`, the “activity change” value was -2.43%.

On to `CCCc1cc(=O)oc2cc(C)cc(OCC(=O)O)c12`, for which the “activity change” value was -6.33%.

Take `Cc1ccc(N2CC(C(=O)Nc3nnc(SCC(=O)Nc4nc(C)cs4)s3)CC2=O)cc1` (stereo not drawn): the “activity change” value was 0.01%.

Take `O=C(OCc1ccccc1)N1C=CC2CC1c1c(Cl)cccc12` (stereo not drawn): the “activity change” value is 2.87%.

Consider `COC(=O)c1ccc(OCC(O)CN2CCC(C)CC2)cc1` (stereo not drawn), for which the “activity change” value is -2.58%.

`CCCCN(C(=O)CSc1nnc(-c2ccc(Cl)cc2)o1)c1c(N)n(CC(C)C)c(=O)[nH]c1=O`: the “activity change” value is 6.07%.

For `O=c1[nH]nc(CSCc2ccccc2Cl)[nH]1`, the “activity change” value is 4.01%.

As for `Cc1cc(C)n(CCC(=O)N/N=C/c2ccc(O)cc2O)n1`, the “activity change” value was 4.84%.

In the case of `CC(C)c1ccc(NC(=O)Cn2c(=O)oc3cccnc32)cc1`, the “activity change” value is 1.86%.

In the case of `COc1ccc(NC(=O)COC(=O)c2c(-c3ccccc3)noc2C)cc1`, the “activity change” value is 5.5%.

With `O=C1CCCC2=C1C(c1ccc(O)c(O)c1)Nc1ccc3ncccc3c12` (stereo not drawn), the “activity change” value was 1.66%.

Regarding `CC(=O)Oc1ccc2c(c1)Oc1cc(OC(C)=O)ccc1C21OC(=O)c2ccccc21`, the AC50 is 8.39 µM (active).

As to `CC(Sc1nc(-c2ccco2)nc2c1c(=O)n(C)c(=O)n2C)C(=O)O` (stereo not drawn), the “activity change” value was -10.9%.

As to `Cc1ccc(/C=C/S(=O)(=O)N2CCC(C(=O)O)CC2)cc1`, the “activity change” value was 2.52%.

Regarding `O=C(O)Cc1c[nH]c2cccc(O)c12`, the “activity change” value was 1.91%.

Turning to `CCN(CC)CCCC(C)n1c2nc(=O)[nH]c(=O)c-2nc2cc(Cl)ccc21` (stereo not drawn), the AC50 was 0.316 µM (active).

In the case of `CCOC(=O)c1sc(NC(=O)CSC(=S)N2CCN(C)CC2)nc1C`, the “activity change” value was 2.26%.

Take `Cc1n[nH]c(C)c1N1C(=O)c2cccc3c(N4CCCCCC4)ccc(c23)C1=O`: the AC50 is 33.6 µM (active).

Consider `Nc1ccc2c3c(cccc13)C(=O)N(c1ccccc1)C2=O`, for which the AC50 was 3.91 µM (active).

Take `COc1cc(OC)cc(C(=O)NC2CC3CCC(C2)N3C)c1` (stereo not drawn): the “activity change” value was 0.907%.

As for `CCOC(=O)N1CCN(C(=S)NC(=O)c2cccc(OC)c2)CC1`, the “activity change” value was -1.6%.

Turning to `O=C1c2cccc3c(O)ccc(c23)C(=O)N1Cc1ccco1`, the AC50 is 1.19 µM (active).

Regarding `O=C(Cn1nc(Cc2ccncc2)c2ccccc2c1=O)N1CCN(C(=O)c2ccco2)CC1`, the AC50 is 4.26 µM (active).

With `CCc1ccc[n+](-c2[nH]c(=O)sc2/C=N/NC([S-])=Nc2ccccc2)c1`, the AC50 was 14.8 µM (active).

Consider `O=C(O)CC(C(=O)O)N1C(=O)/C(=C/C=C/c2ccco2)SC1=S` (stereo not drawn), for which the “activity change” value is 5.71%.

Consider `CCN(c1ccc(C)cc1C)S(=O)(=O)c1nnc(NC(=O)c2ccco2)s1`, for which the “activity change” value is 7.43%.

On to `O=C(OCCN1C(=O)c2cccc3c(N4CCOCC4)ccc(c23)C1=O)c1ccc(Cl)cc1Cl`, for which the AC50 is 5.25 µM (active).

As to `Cn1cc(C(=O)c2ccc(Cl)cc2Cl)cc1C(=O)N/N=C(\N)COc1ccccc1`, the “activity change” value is 0.996%.

With `CCc1ccc(N2CC(C(=O)OCC(=O)N(CC)c3c(N)n(Cc4ccccc4)c(=O)[nH]c3=O)CC2=O)cc1` (stereo not drawn), the “activity change” value was 1.35%.

`Cc1c(C)n(Cc2ccccc2)c2ncnc(Cl)c12`: the “activity change” value was 3.51%.

In the case of `Cc1cc(C)n(CC(=O)NNC(=O)CC(C)c2ccccc2)n1` (stereo not drawn), the “activity change” value was 2.41%.

As to `O=C(CCNc1ccc(Cc2ccncc2)cc1)c1cccc([N+](=O)[O-])c1`, the “activity change” value was -1.92%.

On to `Cc1nc2ccccc2n2c(O)c(CC(=O)O)cc12`, for which the AC50 is 10.2 µM (active).

As for `CN(Cc1cnc2nc(N)nc(N)c2n1)c1ccc(C(=O)NC(CCC(=O)O)C(=O)O)cc1` (stereo not drawn), the “activity change” value was 2.09%.
